Screening results (PubChem)
Compounds with a hit are over-represented: about 4.4% of the library has one in this group of screens.
SUMO Mot1 rescue: blocks SUMOylation pathway, rescuing yeast Mot1-301 growth; S. cerevisiae Mot1-301 growth rescue, ATP luminescence, 38.5C; percent above DMSO median, 100 means doubled; growth rescue, % at 18.8 µM; 320,000 compounds, 1% hits;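 active means every valid replicate shows activation above 250% relative to neutral control wells; inactive means the rest, any valid replicate at or below 250%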;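 further: OY570 slx delta 5 strain wells were the positive control but not used for scaling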
tim10-1 inh: inhibits growth of tim10-1 mutant yeast; S. cerevisiae tim10-1 ts strain growth, BacTiter-Glo, 24 h; inhibition, % at 20 µM; 330,000 compounds, 2.2% hits; AID 463190;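 active means inhibition of at least 40%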;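 further: mutant grown at 25 °C; 0% = DMSO wells with yeast and 100% = wells holding no yeast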
PfHsp90 set2: growth inhibition of yeast expressing Plasmodium Hsp90. inhibition, % at 9.4 µM. 310,000 compounds, 0.32% hits. S. cerevisiae expressing PfHsp90, BacTiter-Glo ATP, 48 h; yeast lacking PDR1 and PDR3 efflux regulators;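 active means every replicate shows inhibition above about 80%, whatever the replicate mean, limit read from the data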;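 further: 0% = DMSO neutral controls and 100% = 20 µM radicicol positive controls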
TIM10 inh: growth inhibitors of TIM10 yeast strain; inhibition, % at 10 µM; 330,000 compounds, 1.4% hits; S. cerevisiae TIM10 strain growth, BacTiter-Glo luminescence, 24 h;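 active means inhibition of 40% or more at the single tested concentration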;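 further: wild-type TIM10 isogenic control strain grown at permissive 25 °C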
tim23-1 inh: growth inhibitors of tim23-1 mutant yeast | S. cerevisiae tim23-1 growth, BacTiter-Glo luminescence, 24 h | inhibition, % at 20 µM | 330,000 compounds, 1.3% hits | AID 463212;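 active means growth inhibition of the mutant yeast at or above 50%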;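 further: temperature-sensitive mutant grown at 25 °C; plate controls were DMSO-treated mutant yeast for no effect and medium wells lacking yeast for full effect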
Mot1 SUMO dose: SUMO pathway inhibitors in yeast Mot1-301 growth. 2,300 tested, under 10 active. growth activity, percent, % at 42 µM. shares compounds with SUMO Mot1 rescue. S. cerevisiae Mot1-301 galactose growth, ATP luminescence, 24 h; -100 = growth of slx-deleted rescue strain;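 active means Signal drops as the depositor expects, and the fitted half-maximal dose is no more than ten times the top valid tested dose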;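 further: more negative values mean stronger growth rescue toward the control strain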
* marks the source's active call; other numbers are inactive results; . = not tested or not shown; + = active, no number.

SMILES	SUMO Mot1 rescue	tim10-1 inh	PfHsp90 set2	TIM10 inh	tim23-1 inh	Mot1 SUMO dose
CCCN1C(=O)c2[nH]nc(-c3cc(Cl)c(C)cc3O)c2C1c1ccc(O)c(OC)c1 (centres undefined)	571*	19	0	-7	27	0
CCC(C)(C)C1CCc2[nH]nc(C(=O)NCc3ccc(OC)cc3)c2C1 (centres undefined)	0	19	-19	0	31	.
C[C@H]1O[C@H]1P(=O)(O)O	975*	-2	4	6	-8	1
c1ccc(N2CCN(C3CCSC3)CC2)cc1 (centres undefined)	817*	-6	7	-8	5	1
COc1ccc(NC(=O)CN(C)C(=O)/C=C/c2cn(-c3ccccc3)nc2-c2ccc(F)cc2)cc1	567*	13	-60	6	7	1
Cc1nc(NCc2ccco2)c2c3c(sc2n1)CCC3	-11	27	-1	-11	34	.
Cc1nn(C)c(Cl)c1CN1CCN(CCC(C)C)C(CCO)C1 (centres undefined)	+	12	7	-7	8	0
FC(F)(F)c1nnc(-c2ccccc2)nc1N1CCCC1	1	15	-14	21	21	.
CCOC(=O)C1CCN(C(=O)C(C)Sc2nnc3ccccn23)CC1 (centres undefined)	-8	-11	15	-13	-7	.
Cc1ccc(C(C)C)c(OC/C(O)=C(\C#N)c2nc3ccccc3[nH]2)c1	-9	2	2	-1	-17	.
Nc1c(-c2ccc3c(c2)OCCO3)oc2ccccc2c1=O	3	27	-9	27	29	.
COc1cccc(-c2nnc3sc(-c4ccco4)nn23)c1	21	-8	.	-14	5	.
Cc1n[nH]c(=O)nc1NCc1ccc(Cl)cc1	627*	11	-7	-2	3	0
C=C(C)C(=O)Nc1cccnc1Oc1ccc(F)cc1F	+	3	-7	1	-3	1
Cc1ccc(S(=O)(=O)NNC(=O)c2cc3cc4ccccc4nc3s2)cc1	553*	8	11	4	10	-1
NC(=O)c1cccc2ccccc12	-19	1	-26	2	-1	.
CC(C)C(=O)Nc1ccc(-c2nc3cccnc3o2)cc1	666*	13	-16	29	27	-1
COc1ccc(-n2nnnc2SCC#CCO)cc1	6	19	4	7	13	.
COc1ccc(-c2ccc(S(=O)(=O)n3nc(OC(=O)c4cccs4)cc3N)cc2)cc1	-14	19	-11	-14	9	.
COc1nc(OC)nc(N2CCC(C(=O)NC3CCCCCC3)CC2)n1	382*	24	25	14	7	1
Cc1ccc(C(=O)OCC(=O)Nc2cc(C(C)(C)C)no2)c(C)c1	12	26	-18	13	38	.
CC(C)Oc1ccc(CCC(=O)NNC(=O)c2ccccc2C(=O)O)cc1	460*	15	-5	-3	6	0
CN(C(=O)c1ccc(NC(=O)Cc2cccc(NC(=O)C3CCN(C(=O)C4CCCCC4)CC3)c2)cc1)C1CCCC1	-6	-1	.	2	4	.
Cc1cc(C)cc(NS(=O)(=O)c2ccc3[nH]c(=O)ccc3c2)c1	-7	-7	-10	-4	-11	.
CCN(C(=O)COc1ccc(N(C)S(=O)(=O)c2ccc(NC(C)=O)cc2)cc1)C1CCCCC1	-13	13	.	15	14	.
SMILES	SUMO Mot1 rescue	tim10-1 inh	PfHsp90 set2	TIM10 inh	tim23-1 inh	Mot1 SUMO dose
CC1=C(C)CS(=O)N(S(=O)(=O)c2ccc(Cl)cc2)C1 (centres undefined)	724*	38	29	11	21	-1
CC[C@H]1CCCCc2ccccc2[C@@H](C(=O)C[C@@H](O)CC(C)=O)OC1=O	527*	29	11	37	38	-1
C=CCNC(=O)NC(=O)COC(=O)/C(C#N)=C/c1cc(C)n(CC(C)C)c1C	+	16	4	4	23	1
Cc1ccc(NC(=O)Cn2c(CCC(=O)O)ccc2-c2cccs2)cc1	526*	1	-4	20	19	0
CCn1c(CC(=O)Nc2ccc(Cl)c(Cl)c2)nnc1SCc1ccc(C)cc1	130	12	3	0	0	.
Cc1cc(NS(=O)(=O)c2ccc(NC(=O)/C=C/c3cccc(Cl)c3)cc2)no1	5	17	11	8	-1	.
